Data as given in PubChem BioAssay (Tox21).
Results filed as inconclusive are left out. Activity calls are given as the source filed them. Unless noted, calls follow the shape of the dose curve; as a rule, active = well fitted curve in the direction sought with a large enough effect in the repeat runs; inconclusive = weak or mixed curves; inactive = flat fitted curve, though single readings scatter.

Assays:
[1] = qHTS assay to test for compound auto fluorescence at 460 nm (blue) in HEK293 cell free culture (AID 720681)
Summary of the method: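 Test compounds were pinned into cell-free culture medium (DMEM with 10% FBS) and fluorescence was read directly at Ex/Em 405/460 nm. Signals were expressed as fluorescence equivalents of triamterene, with DMSO vehicle as control.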

[2] = qHTS assay to test for compound auto fluorescence at 535 nm (green) in HEK293 cell free culture (AID 720682)
Summary of the method: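 Green-label autofluorescence (485 nm excitation, 535 nm emission) measured on compound added to cell-free culture medium (DMEM, 10% FBS). Output is expressed relative to fluorescein.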

[3] = qHTS assay to test for compound auto fluorescence at 590 nm (red) in HEK293 cell free culture (AID 720683)
Summary of the method: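 Tox21 10K library compounds were pinned into cell-free DMEM with 10% FBS and fluorescence was read at excitation 540 nm. Activity is expressed as Rose Bengal sodium equivalency.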

[4] = qHTS assay to test for compound auto fluorescence at 590 nm (red) in HepG2 cell free culture (AID 720684)
Summary of the method: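 Measured in medium alone (MEM containing 10% FBS) following pintool addition of compound; emission at 590 nm with 540 nm excitation, referenced to Rose Bengal sodium.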

[5] = qHTS assay to test for compound auto fluorescence at 460 nm (blue) in HepG2 cell free culture (AID 720685)
Summary of the method: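 Compound (23 nL) or DMSO pinned into cell-free MEM with 10% FBS; blue fluorescence read at 405/460 nm excitation/emission, expressed as auto-fluorescence equivalency to triamterene.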

[6] = qHTS assay to test for compound auto fluorescence at 535 nm (green) in HepG2 cell free culture (AID 720686)
[7] = qHTS assay to test for compound auto fluorescence at 460 nm (blue) in HepG2 cells (AID 720687)
Summary of the method: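 Cells (2,000/well in MEM with 10% FBS) attached overnight at 37 C, then were exposed to compound or DMSO for 1 hr at 37 C, 5% CO2. Fluorescence read at Ex/Em 405/460 nm, expressed as triamterene-equivalent signal.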

[8] = biological target: Glucocorticoid receptor (Homo sapiens) (UniProt P04150); assay: qHTS assay to identify small molecule agonists of the glucocorticoid receptor (GR) signaling pathway (AID 720691; active = well fitted activation curve with a large enough effect in the signal ratio in the repeat runs, not every such curve was filed as active; the % refers to the signal ratio)
Summary of the method: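 GR-bla HeLa cells (beta-lactamase reporter under glucocorticoid response element) were plated 4 h at 37 C/5% CO2, given compounds in DMSO, and incubated 18 h at 37 C. LiveBLAzer B/G FRET substrate was added for 2 h at room temperature, then fluorescence intensity read.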

[9] = biological target: Glucocorticoid receptor (Homo sapiens) (UniProt P04150); assay: qHTS assay to identify small molecule antagonists of the glucocorticoid receptor (GR) signaling pathway (AID 720692; active = well fitted inhibition curve with a large enough effect in the signal ratio in the repeat runs, not every such curve was filed as active; the % refers to the signal ratio)
Summary of the method: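 GR-bla HeLa cells (beta-lactamase reporter under glucocorticoid response element) were pre-plated 4 h at 37 C, treated with compounds plus 5 nM dexamethasone (final) for 18 h, then read by LiveBLAzer B/G FRET fluorescence after 2 h.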

Measured: Potency

Chain of Glucocorticoid receptor (Homo sapiens) (P04150 whole entry, looked up): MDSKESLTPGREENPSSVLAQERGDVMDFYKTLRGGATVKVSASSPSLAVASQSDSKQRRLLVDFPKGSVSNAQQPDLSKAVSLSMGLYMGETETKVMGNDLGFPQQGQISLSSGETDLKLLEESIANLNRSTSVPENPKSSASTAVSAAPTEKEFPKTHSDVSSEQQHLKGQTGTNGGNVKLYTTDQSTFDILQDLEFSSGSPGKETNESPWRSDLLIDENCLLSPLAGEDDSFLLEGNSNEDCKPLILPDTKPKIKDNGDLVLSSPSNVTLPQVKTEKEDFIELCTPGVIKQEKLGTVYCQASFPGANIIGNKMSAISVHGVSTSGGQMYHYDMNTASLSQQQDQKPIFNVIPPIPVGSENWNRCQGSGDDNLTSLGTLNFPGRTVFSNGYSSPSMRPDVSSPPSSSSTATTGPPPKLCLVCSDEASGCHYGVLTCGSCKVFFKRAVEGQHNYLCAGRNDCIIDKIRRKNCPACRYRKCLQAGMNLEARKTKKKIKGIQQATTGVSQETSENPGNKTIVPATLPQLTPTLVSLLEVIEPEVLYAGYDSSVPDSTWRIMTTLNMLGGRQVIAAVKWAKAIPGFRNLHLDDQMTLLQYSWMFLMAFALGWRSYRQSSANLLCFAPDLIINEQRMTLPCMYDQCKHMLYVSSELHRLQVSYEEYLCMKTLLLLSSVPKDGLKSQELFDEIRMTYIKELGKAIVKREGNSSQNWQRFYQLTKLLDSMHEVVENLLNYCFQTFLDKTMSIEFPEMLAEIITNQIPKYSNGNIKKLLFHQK

CC(=O)C=C(C)C
inactive: [1] | [2] | [3] | [4] | [5] | [6] | [7] | [8] | [9]

O=[N+]([O-])c1ccc([As](=O)(O)O)cc1
inactive: [1] | [2] | [3] | [4] | [5] | [6] | [8] | [9]

O=[N+]([O-])c1ccc(Oc2ccc(Cl)cc2Cl)cc1
inactive: [1] | [2] | [3] | [4] | [5] | [6] | [7] | [8] | [9]

ClCc1cccnc1
inactive: [2] | [3] | [4] | [5] | [7] | [8] | [9]

C1CC2OC2CC1C1CO1 (stereo unspecified)
inactive: [2] | [3] | [4] | [5] | [6] | [7]

CC(C)(C)OOC(=O)c1ccccc1
inactive: [2] | [3] | [4] | [5] | [6] | [7] | [8] | [9]

CCOP(OCC)OCC
inactive: [1] | [2] | [3] | [4] | [5] | [6] | [7]

C[C@]12CC[C@H]3[C@@H](CC[C@@]45O[C@@H]4C(O)=C(C#N)C[C@]35C)[C@@H]1CC[C@@H]2O
inactive: [1] | [2] | [3] | [4] | [5] | [6] | [7]

O=C(O)c1ccccn1
inactive: [1] | [2] | [3] | [4] | [5] | [6] | [8] | [9]

COC(=O)NC(=S)Nc1ccccc1NC(=S)NC(=O)OC
inactive: [2] | [3] | [4] | [5] | [6] | [7] | [8] | [9]

Cc1cccc([N+](=O)[O-])c1
inactive: [2] | [3] | [4] | [5] | [6] | [8]

CC(C)C#N
inactive: [2] | [3] | [4] | [5] | [8] | [9]

c1ccc2c(c1)Oc1ccccc1O2
inactive: [2] | [3] | [4] | [5] | [6] | [8] | [9]

CN(C)[C@@H]1C(=O)C(C(N)=O)=C(O)[C@@]2(O)C(=O)C3=C(O)c4c(O)cccc4[C@@](C)(O)[C@H]3C[C@@H]12
inactive: [1] | [2] | [3] | [4] | [5] | [6] | [7] | [8] | [9]

CCCCN(CC)C(=O)SCCC
inactive: [1] | [2] | [3] | [4] | [5] | [8] | [9]

CCNc1nc(NC(C)(C)C)nc(SC)n1
inactive: [1] | [2] | [3] | [4] | [5] | [7] | [8] | [9]

Clc1ccc(Cl)cc1
inactive: [2] | [3] | [4] | [5] | [8] | [9]

[N-]=[N+]=[N-]
inactive: [1] | [2] | [3] | [4] | [5] | [6] | [7] | [8] | [9]

O=c1[nH]c2ccccc2c(=O)o1
inactive: [1] | [2] | [3] | [4] | [5] | [6] | [7] | [8] | [9]

CC(C)C1(C)N=C(c2nc3ccccc3cc2C(=O)O)NC1=O (stereo unspecified)
inactive: [1] | [2] | [3] | [4] | [5] | [7] | [8] | [9]

Cn1cc(-c2ccccc2)c(=O)c(-c2cccc(C(F)(F)F)c2)c1
inactive: [2] | [3] | [4] | [5] | [7] | [8] | [9]

Cc1ccc(N)cc1N
inactive: [2] | [3] | [4] | [5] | [8] | [9]

CCN(CC)CCO
inactive: [1] | [2] | [3] | [4] | [5] | [6] | [8] | [9]

CCOP(=S)(OCC)Oc1cnc2ccccc2n1
inactive: [2] | [3] | [4] | [5] | [7] | [8] | [9]

COC(=O)c1ccccc1C(=O)OC
inactive: [2] | [3] | [4] | [5] | [6] | [8] | [9]

O=S(=O)(c1ccc(O)cc1)c1ccc(O)cc1
inactive: [2] | [3] | [4] | [5] | [8] | [9]

COCCl
inactive: [1] | [2] | [3] | [4] | [5] | [6] | [8] | [9]

CC(C)=C[C@@H]1[C@@H](C(=O)OCc2coc(Cc3ccccc3)c2)C1(C)C
inactive: [1] | [2] | [3] | [4] | [5] | [7] | [8] | [9]

CCC[CH2][Sn]([Cl])([Cl])[Cl]
inactive: [1] | [2] | [3] | [4] | [5] | [7] | [8]
